Test results as given in the supplement of paper PMC11026393.

Test system: SH-SY5Y
Assay: difference in mean normalized H2B-mRuby nuclear fluorescence intensity relative to DMSO control (normalized intensity difference (DMSO = 0)); higher = stronger increase in transgene reporter fluorescence
Conditions: 24 h
Procedure: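 Cancer cell lines stably expressing H2B-mRuby2 from a lentiviral PGK promoter were treated with each drug for 24 h and imaged on a Leica DMI8 (ex 541-551 / em 565-605 nm). Nuclei were segmented in CellProfiler. The value is the difference in mean per-nucleus normalized H2B-mRuby intensity versus DMSO-treated cells (about 3 repeats x 4 fields). Doxorubicin is itself fluorescent. Dasatinib is in nM.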

COc1cc([C@@H]2c3cc4c(cc3[C@@H](O[C@@H]3O[C@@H]5CO[C@@H](C)O[C@H]5[C@H](O)[C@H]3O)[C@H]3COC(=O)[C@H]23)OCO4)cc(OC)c1O (concentration unit: uM)
difference (concentration: 1): 0.0162
difference (concentration: 2.5): 0.042
difference (concentration: 5): 0.0775
difference (concentration: 10): 0.0738
difference (concentration: 20): 0.0983

Nc1ncn([C@@H]2O[C@H](CO)[C@@H](O)[C@H]2O)c(=O)n1 (concentration unit: uM)
difference (concentration: 1): 0.0451
difference (concentration: 2.5): 0.0373
difference (concentration: 5): 0.0486
difference (concentration: 10): 0.0991
difference (concentration: 20): 0.0901

COc1cc2ncnc(Nc3ccc(F)c(Cl)c3)c2cc1OCCCN1CCOCC1 (concentration unit: uM)
difference (concentration: 1): 0.0355
difference (concentration: 2.5): 0.0288
difference (concentration: 5): 0.0297
difference (concentration: 10): 0.0546
difference (concentration: 20): 0.086

Cc1[nH]c2ccccc2c1CCNCc1ccc(/C=C/C(=O)NO)cc1 (concentration unit: nM)
difference (concentration: 10): 0.13
difference (concentration: 50): 0.783
difference (concentration: 100): 1.09
difference (concentration: 250): 1.19
difference (concentration: 500): 1.16

COc1cccc2c1C(=O)c1c(O)c3c(c(O)c1C2=O)C[C@@](O)(C(=O)CO)C[C@@H]3O[C@H]1C[C@H](N)[C@H](O)[C@H](C)O1 (concentration unit: nM)
difference (concentration: 25): -0.0232
difference (concentration: 100): 0.0095
difference (concentration: 250): 0.0862
difference (concentration: 1000): 0.155
difference (concentration: 2500): 0.202

Cc1nc(Nc2ncc(C(=O)Nc3c(C)cccc3Cl)s2)cc(N2CCN(CCO)CC2)n1 (concentration unit: nM)
difference (concentration: 25): 0.0391
difference (concentration: 100): 0.111
difference (concentration: 250): 0.137
difference (concentration: 1000): 0.178
difference (concentration: 2500): 0.156
